Experimental findings from PubChem BioAssay (NCI) are described below.

This is part of a sample that, as a whole, favours compounds with a hit. Of some 83,000 tested, about 20% had one in any assay.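 The test compound was applied at a single concentration to cells in 96-well plates for 48 hours, and percent growth was recorded.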 Values without a mark were called inactive. Activity calls are given as the source filed them. Rule for the calls: active = growth percent below 10; inactive = the rest.

Test systems include SR leukemia; RPMI-8226 leukemia; OVCAR-8 ovarian; OVCAR-5 ovarian; OVCAR-4 ovarian; SK-OV-3 ovarian; IGROV1 ovarian; OVCAR-3 ovarian; HS 578T breast; NCI/ADR-RES ovarian; T-47D breast; BT-549 breast; MDA-MB-435 melanoma; SW-620 colon; MCF7 breast; HCT-116 colon; HCC-2998 colon; MDA-MB-468 breast; KM12 colon.
What all share (experiment): NCI-60 one-dose screen, 48 h (100 = growth as untreated, 0 = no growth, -100 = all killed)
Common to all, as to details: 10 µM unless noted

Regarding `COc1cccc(NC(=O)c2ccc(NC(=O)CCl)s2)c1`, the growth with SR leukemia was -0.752% (active); in the experiment with RPMI-8226 leukemia it was -22.9% (active); in the experiment on OVCAR-8 ovarian it was 10.2%; with OVCAR-5 ovarian, 47.3%; with OVCAR-4 ovarian, 94.6%; in the experiment with SK-OV-3 ovarian, -1.99% (active). Further, the growth in the experiment with IGROV1 ovarian was -13.4% (active); with OVCAR-3 ovarian, 35.8%; in the experiment with HS 578T breast, 65.9%; in the experiment with NCI/ADR-RES ovarian, 22.5%; in the experiment with T-47D breast, 26.2%; in the experiment on BT-549 breast, 27.2%. Also, the growth is 2.66% (active) in the experiment with MDA-MB-435 melanoma; 3.86% (active) in the experiment on SW-620 colon; 5.63% (active) with MCF7 breast; -27.4% (active) with HCT-116 colon; 80.6% with HCC-2998 colon; -14.7% (active) in the experiment on MDA-MB-468 breast.
On to `CCOc1ccc2[nH]c(=O)c(C(c3nnnn3CC3CCCO3)N3CCN(Cc4ccccc4)CC3)cc2c1` (configuration not stated), for which the growth in the experiment with SR leukemia is 111%; in the experiment on RPMI-8226 leukemia, 99.1%; with OVCAR-8 ovarian it was 84.2%; with OVCAR-5 ovarian, 97%; with OVCAR-4 ovarian it was 94.9%; in the experiment with SK-OV-3 ovarian, 79.3%. For the same molecule, the growth in the experiment with IGROV1 ovarian was 84.6%; in the experiment with OVCAR-3 ovarian, 100%; in the experiment with HS 578T breast, 20.1%; with NCI/ADR-RES ovarian it was 90.1%; with T-47D breast, 106%; with BT-549 breast, 81.7%. For the same molecule, the growth with MDA-MB-435 melanoma was 99.3%; in the experiment with SW-620 colon, 98.8%; with MCF7 breast, 92.4%; in the experiment on HCT-116 colon it was 78%; in the experiment on HCC-2998 colon it was 122%; in the experiment on MDA-MB-468 breast, 72.4%.
In the case of `Cc1ccc(/C=C/C(=O)c2ccc(S(=O)(=O)NCCNc3nc(N(C)C)nc(N4CCOCC4)n3)cc2)cc1`, the growth was -36.4% (active) with SR leukemia; -15.6% (active) with RPMI-8226 leukemia; 88.8% with OVCAR-8 ovarian; 97.6% with OVCAR-5 ovarian; 91.6% in the experiment with OVCAR-4 ovarian; 90.5% with SK-OV-3 ovarian. For the same molecule, the growth is 102% in the experiment on IGROV1 ovarian; 109% with OVCAR-3 ovarian; 97.9% in the experiment on HS 578T breast; 86.2% in the experiment with NCI/ADR-RES ovarian; 69.6% in the experiment with T-47D breast; 97.3% in the experiment on BT-549 breast. Also, the growth is 74.8% in the experiment with MDA-MB-435 melanoma; 29.1% in the experiment with SW-620 colon; 7.32% (active) with MCF7 breast; -21.6% (active) in the experiment on HCT-116 colon; 114% with HCC-2998 colon; 21.1% with KM12 colon. The growth with MDA-MB-468 breast was 67.3%.
Regarding `COc1cc(/C=C/C(=O)c2cnn(-c3cc(=O)[nH]c4ccc(Br)cc34)c2C)cc(OC)c1OC`, the growth is -15.2% (active) in the experiment with SR leukemia; -23.7% (active) in the experiment on RPMI-8226 leukemia; 7.35% (active) in the experiment on OVCAR-8 ovarian; -68% (active) in the experiment with OVCAR-5 ovarian; 25.6% in the experiment with OVCAR-4 ovarian; 19.5% in the experiment on SK-OV-3 ovarian. Further, the growth is -59.8% (active) in the experiment on IGROV1 ovarian; -59.1% (active) with OVCAR-3 ovarian; 54.1% with HS 578T breast; -26.8% (active) with NCI/ADR-RES ovarian; -47.3% (active) in the experiment on T-47D breast; -44.7% (active) in the experiment on BT-549 breast. Besides, the growth in the experiment with MDA-MB-435 melanoma is 0.423% (active); with SW-620 colon, -67.4% (active); in the experiment on MCF7 breast it was -46% (active); with HCT-116 colon, -68.9% (active); in the experiment with HCC-2998 colon, -96.8% (active); in the experiment with MDA-MB-468 breast, -80.6% (active).
In the case of `CCOc1ccc(-c2cc(-c3cc(C(C)C)c(O)cc3C)nn2-c2ccc(S(N)(=O)=O)cc2)cc1`, the growth was 5.54% (active) with SR leukemia; 13.8% in the experiment with RPMI-8226 leukemia; 36.4% in the experiment on OVCAR-8 ovarian; 53% in the experiment with OVCAR-5 ovarian; 29.6% in the experiment with OVCAR-4 ovarian; 55.3% in the experiment on SK-OV-3 ovarian. Also, the growth in the experiment with IGROV1 ovarian was 80.4%; with OVCAR-3 ovarian, 36.2%; with HS 578T breast it was 35.9%; in the experiment on NCI/ADR-RES ovarian, 4.14% (active); in the experiment with T-47D breast, 18.4%; in the experiment on BT-549 breast, 3.59% (active). The growth was -43.6% (active) with MDA-MB-435 melanoma; 33.3% in the experiment on SW-620 colon; 12% in the experiment on MCF7 breast; 24% with HCT-116 colon; 4.6% (active) in the experiment on HCC-2998 colon; -16.5% (active) in the experiment with MDA-MB-468 breast.
In the case of `CN(C)c1nc(NCCNS(=O)(=O)c2ccc(C(=O)/C=C/c3ccc(C(F)(F)F)cc3)cc2)nc(N2CCOCC2)n1`, the growth is -23% (active) with SR leukemia; -44.2% (active) in the experiment on RPMI-8226 leukemia; 1.73% (active) with OVCAR-8 ovarian; 5.43% (active) in the experiment with OVCAR-5 ovarian; 56.5% in the experiment with OVCAR-4 ovarian; 76.2% in the experiment on SK-OV-3 ovarian. The growth is -93.9% (active) in the experiment with IGROV1 ovarian; -43% (active) in the experiment on OVCAR-3 ovarian; 67.8% with HS 578T breast; -31.5% (active) with NCI/ADR-RES ovarian; -61.2% (active) in the experiment on T-47D breast; -20.8% (active) in the experiment on BT-549 breast. Moreover, the growth with MDA-MB-435 melanoma was -59.4% (active); in the experiment on SW-620 colon, -76.7% (active); in the experiment on MCF7 breast it was -84.5% (active); in the experiment with HCT-116 colon it was -91.4% (active); with HCC-2998 colon, -97.6% (active); in the experiment with MDA-MB-468 breast it was -96.1% (active).
Consider `O=C(Nc1ccc(-c2ccc3c(c2)NC(=O)/C3=C\c2ccc[nH]2)cc1)Nc1ccc(Cl)c(Cl)c1`, for which the growth with SR leukemia was 16%; in the experiment with RPMI-8226 leukemia, 41.1%; with OVCAR-8 ovarian, 55.6%; with OVCAR-5 ovarian, 67.9%; with OVCAR-4 ovarian, 37.6%; in the experiment on SK-OV-3 ovarian, 94.7%. For the same molecule, the growth in the experiment on IGROV1 ovarian is 65.7%; with OVCAR-3 ovarian, 12.9%; in the experiment with HS 578T breast, 45.9%; in the experiment with NCI/ADR-RES ovarian, 51.4%; in the experiment with T-47D breast it was 18.8%; in the experiment with BT-549 breast, 40.5%. For the same molecule, the growth was 62.6% with MDA-MB-435 melanoma; 16.7% in the experiment on SW-620 colon; 9.81% (active) in the experiment with MCF7 breast; 35.3% in the experiment with HCT-116 colon; 83.5% in the experiment on HCC-2998 colon; -16.8% (active) with MDA-MB-468 breast.
